Source: the supplement of paper PMC6089552
Hit rate of the full screen: of about 3,200 compounds, about 300 (9.4%) showed activity. Many of the other results were omitted from the sample, so actives are more common in it than they were.

Test system: A673/TR/shEF
Test: cell viability (LOESS-normalised, relative to median of negative controls) (log2 ratio); higher = more viable cells (less compound effect), active = hit call of the paper (over 3 MAD below the median)
Conditions: treatment time: 72 h
Method in brief: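 Viability of A673/TR/shEF Ewing sarcoma cells was determined by CellTiter-Glo luminescence. The cells, at 1,500 per well in 384-well plates, were grown with or without doxycycline from 24 h before compound addition to switch on EWS-FLI1 shRNA knockdown, then exposed for three days to library compounds at two or more concentrations or to DMSO controls. Signals were LOESS-corrected plate by plate, normalised to the negative-control median and log2-transformed.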

[1] = 0.25 µM, library screen: screen1, EWS-FLI1 expression: high (no doxycycline)
[2] = 0.25 µM, library screen: screen1, EWS-FLI1 expression: low (doxycycline-induced shRNA knockdown)
[3] = 2.5 µM, library screen: screen1, EWS-FLI1 expression: high (no doxycycline)
[4] = 2.5 µM, library screen: screen1, EWS-FLI1 expression: low (doxycycline-induced shRNA knockdown)
[5] = 0.25 µM, library screen: screen2, EWS-FLI1 expression: high (no doxycycline)
[6] = 0.25 µM, library screen: screen2, EWS-FLI1 expression: low (doxycycline-induced shRNA knockdown)
[7] = 2.5 µM, library screen: screen2, EWS-FLI1 expression: high (no doxycycline)
[8] = 2.5 µM, library screen: screen2, EWS-FLI1 expression: low (doxycycline-induced shRNA knockdown)

Measured: cell viability (log2)

C=C[C@H]1CN2CC[C@H]1C[C@@H]2[C@@H](OC(=O)OCC)c1ccnc2ccc(OC)cc12
inactive: [1] 0.12 | [2] 0.082 | [3] 0.173 | [4] 0.169

Brc1ccc(CN2CCNCC2)cc1
inactive: [1] 0.0414 | [2] 0.121 | [3] 0.0626 | [4] 0.0805

C[C@@H](N)[C@@H](O)c1ccccc1
inactive: [1] 0.199 | [2] 0.05 | [3] 0.0838 | [4] 0.0342

O=C(O)COc1ccc(Cl)cc1Cl
inactive: [1] 0.0733 | [2] 0.0542 | [3] 0.0257 | [4] 0.121

Oc1ccc2c3c1O[C@H]1c4oc5ccccc5c4C[C@@]4(O)C(C2)N(CC2CC2)CCC314 (some centres undefined)
inactive: [5] 0.123 | [6] 0.122 | [7] 0.0412 | [8] 0.065

CC(C)(C)c1o[nH]c(=O)c1CC(N)C(=O)O (centres undefined)
inactive: [5] 0.0947 | [6] 0.0371 | [7] 0.104 | [8] 0.0294

CC[C@@H](C)C(=O)O[C@H]1[C@H](O)[C@H]2[C@@H](CN3C[C@@H](C)CC[C@H]3[C@@]2(C)O)[C@@H]2C[C@]34O[C@]5(O)[C@@H](OC(=O)[C@@](C)(O)[C@@H](C)O)CC[C@@]3(C)[C@@H]5[C@@H](OC(C)=O)[C@@H](OC(C)=O)[C@H]4[C@@]21O
inactive: [1] 0.0432 | [2] 0.0125 | [3] 0.068 | [4] 0.0811

CN1C2CC3CC1[C@H](O)C2O3 (some centres undefined)
inactive: [1] 0.0139 | [2] -0.0209 | [3] 0.0278 | [4] 0.0758

NC(CF)(Cc1cnc[nH]1)C(=O)O (centres undefined)
inactive: [5] 0.186 | [6] 0.069 | [7] 0.162 | [8] 0.1

CC(=O)O[C@@H]1C[C@H]2C(C)(C)C(=O)C=C[C@]2(C)[C@H]2CC[C@]3(C)C(=CC(=O)O[C@H]3c3ccoc3)[C@@]21C
inactive: [1] 0.03 | [2] 0.143 | [3] 0.0618 | [4] 0.0922

C=C(C)C(=O)/C(=C\C(=O)O)OC
inactive: [1] 0.0761 | [2] 0.0593 | [3] 0.138 | [4] 0.0173

COP(=O)(OC)OC(Br)C(Cl)(Cl)Br (centres undefined)
inactive: [1] 0.05 | [2] -0.000859 | [3] 0.0787 | [4] 0.115

COc1cc(OC)c(OC)cc1C=O
inactive: [1] 0.0675 | [2] 0.0986 | [3] 0.037 | [4] 0.0609

CN[C@@H](C)[C@H](O)c1ccccc1
inactive: [1] 0.0728 | [2] 0.0797 | [5] 0.178 | [6] 0.073 | [3] 0.233 | [4] 0.0725 | [7] 0.0371 | [8] 0.00703

O=C(O)c1cc[c]([Hg][Cl])cc1
inactive: [5] 0.203 | [6] 0.0774 | [8] 0.0559
active: [7] -0.0791

COc1ccc(C(=O)O)cc1OC
inactive: [1] 0.0171 | [2] 0.0588 | [3] 0.137 | [4] -0.0498

NNCc1cccc(O)c1
inactive: [1] 0.103 | [2] 0.0544 | [5] 0.129 | [6] 0.00623 | [3] 0.142 | [4] 0.142 | [7] 0.151 | [8] 0.0221

NC(Cc1cc(O)c(O)cc1O)C(=O)O (centres undefined)
inactive: [5] 0.0775 | [6] 0.133 | [7] 0.0832 | [8] 0.2

CC(=O)c1c(O)c(C)c(O)c(Cc2c(O)c3c(c(C(=O)/C=C/c4ccccc4)c2O)OC(C)(C)C=C3)c1O
inactive: 0.025 µM, library screen: screen1, EWS-FLI1 expression: high (no doxycycline) 0.0285 | 0.025 µM, library screen: screen1, EWS-FLI1 expression: low (doxycycline-induced shRNA knockdown) 0.0263 | [1] 0.0889 | [2] 0.0306 | [5] 0.209 | [6] 0.109 | [3] 0.055 | [4] -0.0112 | [7] 0.118 | [8] 0.156 | 25 µM, library screen: screen1, EWS-FLI1 expression: low (doxycycline-induced shRNA knockdown) -0.0436
active: 25 µM, library screen: screen1, EWS-FLI1 expression: high (no doxycycline) -0.306

CC(N)Cc1c[nH]c2ccc(O)cc12 (centres undefined)
inactive: [5] 0.112 | [6] 0.067 | [7] 0.123 | [8] 0.0164

COc1ccc(C(c2ccc(OC)cc2)C(Cl)(Cl)Cl)cc1
inactive: [1] 0.0772 | [2] 0.0568 | [3] 0.0994 | [4] 0.0877

ClC1=C(Cl)[C@]2(Cl)[C@H]3[C@H]([C@@H]4C=C[C@H]3C4)[C@@]1(Cl)C2(Cl)Cl
inactive: [1] 0.211 | [2] 0.0643 | [3] 0.0733 | [4] 0.136

CCN(CC)C(=O)N[C@@H]1C[C@@H]2c3cccc4[nH]cc(c34)C[C@H]2N(C)C1
inactive: [5] 0.108 | [6] 0.0251 | [7] 0.215 | [8] -0.0279

CCCCSP(=O)(SCCCC)SCCCC
inactive: [2] 0.121 | [3] 0.0791 | [4] 0.0846
active: [1] -0.12

CCCSP(=O)(OCC)SCCC
inactive: [1] 0.112 | [2] 0.104 | [3] 0.0625 | [4] 0.0939

CC1=C[C@@H]2c3cccc4[nH]cc(c34)C[C@H]2N(C)C1
inactive: [5] 0.126 | [6] 0.0939 | [7] 0.18 | [8] 0.0817

CCOP(=S)(OCC)SCSCC
inactive: [1] 0.102 | [2] -0.0178 | [3] 0.0726 | [4] 0.115

NC1CC1c1ccccc1 (centres undefined)
inactive: [1] 0.107 | [2] 0.128 | [3] 0.188 | [4] 0.0868

COc1ccc2c3c1O[C@H]1[C@@H](O)CCC4[C@@H](C2)N(C)CC[C@@]341 (some centres undefined)
inactive: [1] 0.0725 | [2] 0.0483 | [3] 0.0123 | [4] 0.128

C=CCN1CCC2(C)c3cc(O)ccc3CC1C2C (centres undefined)
inactive: [5] 0.143 | [6] 0.072 | [7] 0.0589 | [8] 0.0707

N#Cc1c(Cl)c(Cl)c(Cl)c(C#N)c1Cl
inactive: [1] -0.0732 | [2] 0.00425 | [4] 0.063
active: [3] -0.219

N#Cc1c(Cl)cccc1Cl
inactive: [1] 0.126 | [2] 0.0183 | [3] 0.084 | [4] 0.0798
